# Data reported in PubChem BioAssay (NCATS).
# Values without a mark were called inactive. Inconclusive results are not listed. A call without a number means that no potency is given here. Activity calls are given as the source filed them. Calls follow the shape of the dose curve; as a rule, active = well fitted curve in the direction sought with a large enough effect; inconclusive = small, poorly fitted or top-dose-only effect, or another doubt; inactive = no such curve, though single readings can be large; an effect the other way counts as inactive or inconclusive.
# What was measured:
# [1] = NCATS anti-infectives library activity on HEK293 viability as a counter-qHTS vs the C. elegans viability qHTS (AID 1745854);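 also: HEK293 cells exposed to compounds for 24 hr before the viability read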
# In short: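 Compounds were acoustically plated (several concentrations, 1:5, final up to 41.7 uM), then 1500 HEK293 cells added per well and incubated 24 hr at 37C, 5% CO2. CellTiter-Glo was added and luminescence read after 10 min.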
# [2] = molecular target: Glutathione peroxidase 1 (Homo sapiens) (UniProt P07203); assay: Primary qHTS Assay for Inhibitors of Recombinant Selenoprotein Glutathione Peroxidase 1 (GPX1) (AID 1845191); also: nearly all actives have a fitted effect of over 65% in size; also: potency is read from the fitted curve at half-maximal effect
# In short: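 10 nM GPX1 + cpd, 30 min RT; start w/ 1 mM GSH, 0.5 mM cumene hydroperoxide, 0.5 mM NADPH, 100 nM GR, 0.01% BSA; buffer 50 mM Tris-HCl pH 7.5, 2 mM EDTA, 150 mM NaCl; Fl 340/450, 0 & 15 min.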
# [3] = molecular target: Phospholipid hydroperoxide glutathione peroxidase GPX4 (Homo sapiens) (UniProt P36969); assay: Primary qHTS Assay for Inhibitors of Recombinant Selenoprotein Glutathione Peroxidase 4 (GPX4) (AID 1845192); also: nearly all actives have a fitted effect of over 65% in size; also: potency is read from the fitted curve at half-maximal effect
# In short: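 NADPH consumption, followed by fluorescence at 340/450 nm between 0 and 15 min, reports GPX4 activity via coupled glutathione reductase (100 nM). Enzyme 200 nM was pre-exposed to compound 30 min; 0.5 mM cumene hydroperoxide and 1 mM GSH served as substrates.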
# [4] = molecular target: Luciferin 4-monooxygenase (Photinus pyralis) (UniProt P08659); assay: Primary firefly luciferase (FLuc) qHTS assay for identification of artifact compounds. (AID 1845220); also: nearly all actives have a fitted effect of over 60% in size; also: potency is read from the fitted curve at half-maximal effect
# In short: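 FLuc 10 nM; luciferin 10 uM; ATP 10 uM; Tris-acetate pH 7.6, Mg-acetate 10 mM; 15 min RT preincubation; 5 min reaction; luminescence.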
# [5] = Primary fluorescence-based thiol-reactive (MSTI) qHTS assay for identification of artifact compounds. (AID 1845221); also: nearly all actives have a fitted effect of over 65% in size; also: potency is read from the fitted curve at half-maximal effect
# In short: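 Compounds were incubated 1 h at room temperature in the dark with the MSTI probe (4 uM) in PBS pH 7.4, 2% DMSO. Signals were normalized between Acetyl-MSTI and MSTI.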
# [6] = system: Nanoluciferase (engineered Oplophorus gracilirostris luciferase); assay: Primary Nanoluciferase (NLuc) qHTS assay for identification of artifact compounds. (AID 1845222);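 also: NLuc secreted into diluted conditioned medium of S16 cells; series mostly up to about 54 µM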
# In short: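 NLuc from S16 cell medium (1:55) plus test compounds, 15 min, room temperature. Luminescence after Nano-Glo (1:100) addition, 5 min.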
# [7] = Primary redox qHTS assay for identification of artifact compounds. (AID 1845223)
# In short: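 Amplex Red (25 uM) and HRP (250 mU/mL) in HBSS, with compounds for 15 min, then 250 uM DTT for 30 min, room temperature, dark. Fluorescence 525/598 nm read; normalized to DMSO and 10 uM DA3003; Hill fit.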
# [8] = molecular target: Metallo-beta-lactamase type 2 (Klebsiella pneumoniae) (UniProt C7C422); assay: qHTS to identify inhibitors of the New Delhi Metallo-beta-lactamase (NDM): assay validation screen against the NCATS LOPAC Collection (AID 1794843); also: series mostly up to about 38 µM
# In short: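 Absorbance at 485 nm from nitrocefin turnover (50 uM solution added), read at plateau, gives the read-out. Compounds in DMSO were incubated first with 2 nM final NDM-1 in pH 7.0 HEPES buffer containing 1 uM ZnSO4 and 0.01% Tween20.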
# [9] = HepG2 viability counterscreen (readout 2: ATP content) against the NCATS DSHEA and TCM libraries (AID 1794840);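 also: HepG2 cells exposed to substances for about 24 h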
# In short: (§1)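 HepG2 cells (1,000 cells/well) attached ~4 h, then treated ~24 h at 37C with substances. Protease activity read by GF-AFC (25 uM final, 30 min, Ex/Em 380/510 nm); ATP content then by CellTiter-Glo luminescence.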
# [10] = HepG2 viability counterscreen (readout 1: protease activity) against the NCATS DSHEA and TCM libraries (AID 1794841);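 also: cells exposed to compounds for about 24 h before the protease read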
# In short: as §1
# [11] = molecular target: Cytochrome P450 3A4 (Homo sapiens) (UniProt P08684); assay: qHTS for inhibitors of CYP3A4 against the NCATS DSHEA and TCM libraries (AID 1919971);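 also: inhibition lowers luminescence from luciferin made by CYP3A4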
# In short: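 Read-out is luminescence after P450-Glo detection (30 min, RT). Before that: 15 min compound–enzyme preincubation, then 30-45 min reaction with 1x NADPH regeneration solution, substrate concentration isoform-specific.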
# [12] = Viability counterscreen for antagonist of constitutive androstane receptor (CAR) against the NCATS DSHEA and TCM libraries (AID 1794837);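 also: compound exposure lasted 24 h before viability reading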
# In short: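 HepG2-CYP2B6-hCAR cells (2,500/well) were allowed to attach for 5 h, then exposed to compounds with 48 uM CITCO for 24 h at 37C. Viability was read by CellTiter-Fluor fluorescence after 1 h.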
# [13] = Viability counterscreen for agonist of constitutive androstane receptor (CAR) against the NCATS DSHEA and TCM libraries (AID 1794838)
# In short: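 HepG2-CYP2B6-hCAR cells (2,500/well) attached 5 h, then got compounds plus 0.75 uM PK11195 final. After 24 h at 37C, viability read by CellTiter-Fluor fluorescence (Ex/Em 405/540 nm).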
# [14] = molecular target: Nuclear receptor subfamily 1 group I member 3 (Homo sapiens) (UniProt Q14994); assay: Primary qHTS for agonist of constitutive androstane receptor (CAR) against the NCATS DSHEA and TCM libraries (AID 1794839);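 also: HepG2 cells expressing human CAR with a CYP2B6 reporter plus PK11195 antagonist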
# In short: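 HepG2-CYP2B6-hCAR cells (2,500/well) were attached for 5 h, then treated for 24 h at 37 °C with compounds plus 0.75 µM PK11195. Luciferase luminescence (ONE-Glo) was read, with CellTiter-Fluor viability (Ex/Em 405/540 nm).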
# Chain of Glutathione peroxidase 1 (Homo sapiens) (P07203 whole entry, looked up): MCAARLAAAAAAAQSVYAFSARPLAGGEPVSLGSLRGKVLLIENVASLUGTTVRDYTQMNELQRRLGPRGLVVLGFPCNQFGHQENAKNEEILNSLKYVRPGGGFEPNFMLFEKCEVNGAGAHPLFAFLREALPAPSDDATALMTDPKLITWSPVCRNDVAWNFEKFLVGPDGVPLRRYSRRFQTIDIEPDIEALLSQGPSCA
# Chain of Phospholipid hydroperoxide glutathione peroxidase GPX4 (Homo sapiens) (P36969 whole entry, looked up): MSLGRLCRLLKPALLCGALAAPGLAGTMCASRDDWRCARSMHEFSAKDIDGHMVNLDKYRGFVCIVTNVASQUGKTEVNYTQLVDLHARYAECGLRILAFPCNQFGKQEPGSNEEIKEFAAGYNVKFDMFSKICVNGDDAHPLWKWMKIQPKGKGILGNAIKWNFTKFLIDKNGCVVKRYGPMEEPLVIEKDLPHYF
# Chain of Nuclear receptor subfamily 1 group I member 3 (Homo sapiens) (Q14994 whole entry, looked up): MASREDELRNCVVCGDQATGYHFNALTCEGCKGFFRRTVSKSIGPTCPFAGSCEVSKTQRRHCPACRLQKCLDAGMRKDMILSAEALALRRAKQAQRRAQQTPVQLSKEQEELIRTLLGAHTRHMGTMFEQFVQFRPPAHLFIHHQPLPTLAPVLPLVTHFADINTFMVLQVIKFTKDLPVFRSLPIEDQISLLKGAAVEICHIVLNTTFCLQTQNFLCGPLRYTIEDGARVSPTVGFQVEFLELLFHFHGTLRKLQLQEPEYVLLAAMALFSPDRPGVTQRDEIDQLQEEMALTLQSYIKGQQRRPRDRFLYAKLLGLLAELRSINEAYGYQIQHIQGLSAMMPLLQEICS
# Chain of Metallo-beta-lactamase type 2 (Klebsiella pneumoniae) (C7C422 whole entry, looked up): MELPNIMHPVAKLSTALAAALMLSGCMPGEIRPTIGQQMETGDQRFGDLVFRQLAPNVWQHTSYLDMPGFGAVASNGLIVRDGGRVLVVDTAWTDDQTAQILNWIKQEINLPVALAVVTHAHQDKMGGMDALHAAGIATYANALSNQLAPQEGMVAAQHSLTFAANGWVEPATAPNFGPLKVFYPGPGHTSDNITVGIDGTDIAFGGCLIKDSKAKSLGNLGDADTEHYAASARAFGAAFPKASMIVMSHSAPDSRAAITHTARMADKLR
# Chain of Cytochrome P450 3A4 (Homo sapiens) (P08684 whole entry, looked up, canonical isoform): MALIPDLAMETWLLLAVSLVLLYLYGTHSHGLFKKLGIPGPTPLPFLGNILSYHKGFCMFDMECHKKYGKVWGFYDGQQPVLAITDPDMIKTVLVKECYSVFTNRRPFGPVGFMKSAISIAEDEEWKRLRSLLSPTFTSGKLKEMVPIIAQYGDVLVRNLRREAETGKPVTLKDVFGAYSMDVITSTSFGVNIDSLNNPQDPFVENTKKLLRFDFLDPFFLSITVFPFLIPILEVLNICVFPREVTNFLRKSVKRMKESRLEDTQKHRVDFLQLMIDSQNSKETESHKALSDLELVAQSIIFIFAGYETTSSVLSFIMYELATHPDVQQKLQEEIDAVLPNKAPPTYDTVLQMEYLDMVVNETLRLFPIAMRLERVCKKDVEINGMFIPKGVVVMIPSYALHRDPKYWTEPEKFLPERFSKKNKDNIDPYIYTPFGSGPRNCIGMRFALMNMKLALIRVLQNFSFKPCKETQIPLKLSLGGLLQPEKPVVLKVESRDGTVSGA
smiles,measurement,setting,value
Cn1cc(-c2ccc(S(=O)(=O)n3ccc(/C=C/C(=O)Nc4ccccc4N)c3)cc2)cn1,outcome,[1],inactive
same,Potency,[2],inactive
same,Potency,[3],inactive
same,Potency,[4],inactive
same,Potency,[5],inactive
same,Potency,[6],inactive
same,Potency,[7],inactive
CC(CN1c2ccccc2Sc2ccc(S(=O)(=O)N(C)C)cc21)N(C)C (stereo unspecified),Potency,[2],inactive
NCCCC(=O)O,outcome,[8],inactive
same,Potency,[2],inactive
same,Potency,[3],inactive
COc1cc2[nH]c(C)c(CCN3CCN(c4ccccc4)CC3)c2cc1OC,Potency,[2],inactive
CC1(C)S[C@@H]2[C@H](NC(=O)[C@H](N)c3ccccc3)C(=O)N2[C@H]1C(=O)OCOC(=O)[C@@H]1N2C(=O)C[C@H]2S(=O)(=O)C1(C)C,Potency,[2],inactive
CCCOc1ccc2nc(NC(=O)OC)sc2c1,Potency,[2],inactive
same,Potency,[3],inactive
CC(C(=O)O)c1ccc(C2CCCCC2)c2ccccc12 (stereo unspecified),Potency,[2],inactive
same,Potency,[3],15800 nM (active)
CCC(C)(C)OC(=O)N[C@@H](Cc1c[nH]c2ccccc12)C(=O)N[C@@H](CCSC)C(=O)N[C@@H](CC(=O)O)C(=O)N[C@@H](Cc1ccccc1)C(N)=O,Potency,[2],inactive
CN(C)C(=O)Nc1cccc(-c2ccc(N(C)C)cc2)c1,outcome,[1],inactive
same,Potency,[3],inactive
same,Potency,[5],2670 nM (active)
same,Potency,[6],inactive
same,Potency,[7],inactive
CCC(c1ccccc1)c1noc(CCN(CC)CC)n1 (stereo unspecified),Potency,[2],inactive
same,Potency,[3],inactive
CC1=C(C(=O)OCCN(Cc2ccccc2)c2ccccc2)C(c2cccc([N+](=O)[O-])c2)C(P2(=O)OCC(C)(C)CO2)=C(C)N1 (stereo unspecified),Potency,[2],inactive
CCCCCCCCCC(=O)O,outcome,[9],inactive
same,outcome,[10],inactive
same,Potency,[2],inactive
same,Potency,[3],inactive
same,outcome,[11],inactive
O=[N+]([O-])c1ccc(Oc2ccc(N=C=S)cc2)cc1,Potency,[2],inactive
CSCC[C@H](NC(=O)[C@H](Cc1ccc(OS(=O)(=O)O)cc1)NC(=O)[C@@H](N)CC(=O)O)C(=O)NCC(=O)N[C@@H](Cc1c[nH]c2ccccc12)C(=O)N[C@@H](CCSC)C(=O)N[C@@H](CC(=O)O)C(=O)N[C@@H](Cc1ccccc1)C(N)=O,Potency,[2],inactive
same,Potency,[3],15800 nM (active)
CN1C(=O)c2sccc2N(C)c2nc(Nc3ccc(S(N)(=O)=O)cc3)ncc21,Potency,[2],inactive
Cc1ccc(/C(=C\CN2CCCC2)c2cccc(/C=C/C(=O)O)n2)cc1,Potency,[2],inactive
O=C(Nc1ncc([N+](=O)[O-])s1)c1ccccc1O,outcome,[1],inactive
same,Potency,[2],inactive
same,Potency,[4],849 nM (active)
same,Potency,[5],2380 nM (active)
same,Potency,[7],inactive
Cc1cc(-n2c(=O)[nH]c(=O)n(C)c2=O)ccc1Oc1ccc(S(=O)(=O)C(F)(F)F)cc1,Potency,[2],inactive
OCC(O)COc1ccc(Cl)cc1 (stereo unspecified),Potency,[2],inactive
same,Potency,[3],inactive
O=C(Cn1c(=O)sc2ccc(Cl)cc21)N1CCN(CCO)CC1,Potency,[2],inactive
same,Potency,[3],inactive
CC(C)(C)CC(=O)OCC(=O)[C@@]12OC(C)(C)O[C@@H]1C[C@H]1[C@@H]3CCC4=CC(=O)C=C[C@]4(C)[C@@]3(F)[C@@H](O)C[C@@]12C,Potency,[2],inactive
same,Potency,[3],inactive
COc1cc(C[C@@H]2NCCc3cc(O)c(O)cc32)cc(OC)c1OC,Potency,[2],inactive
same,Potency,[3],inactive
CC(C)(S)C(=O)N[C@@H](CS)C(=O)O,Potency,[2],inactive
same,Potency,[3],inactive
COc1ccc(CNCC(O)COc2ccc3[nH]c(=O)ccc3c2)cc1OC (stereo unspecified),Potency,[2],inactive
same,Potency,[3],inactive
Cn1nnnc1SCC1=C(C(=O)O)N2C(=O)[C@@H](NC(=O)[C@H](OC=O)c3ccccc3)[C@H]2SC1,Potency,[2],9040 nM (active)
CC1(S(=O)(=O)O)CC(=O)c2ccccc2C1=O (stereo unspecified),Potency,[2],2020 nM (active)
same,Potency,[3],891 nM (active)
CN[C@H]1CC[C@@H](c2ccc(Cl)c(Cl)c2)c2ccccc21,outcome,[8],inactive
same,Potency,[2],inactive
same,Potency,[3],inactive
CCCCc1cc2c(=O)c(C(=O)OC)c[nH]c2cc1OCc1ccccc1,Potency,[2],inactive
same,Potency,[3],inactive
CC(=O)OCC(=O)[C@@]1(O)[C@H](C)C[C@H]2[C@@H]3C[C@H](F)C4=CC(=O)C=C[C@]4(C)[C@H]3[C@@H](O)C[C@@]21C,Potency,[2],inactive
same,Potency,[3],inactive
C1CNCCN1,Potency,[2],inactive
same,Potency,[3],inactive
COc1ccc(NC(=O)c2ccc(C(=N)N(C)C)cc2)c(C(=O)Nc2ccc(Cl)cn2)c1,outcome,[1],inactive
same,Potency,[2],inactive
same,Potency,[3],inactive
same,Potency,[5],inactive
same,Potency,[6],inactive
same,Potency,[7],inactive
Cc1cc(Nc2ccccc2C(=O)O)ccc1Cl,Potency,[2],inactive
NCCCC[C@H](NC(=O)[C@@H]1CCCN1C(=O)[C@@H]1CSSC[C@H](N)C(=O)N[C@@H](Cc2ccccc2)C(=O)N[C@@H](Cc2ccccc2)C(=O)N[C@@H](CCC(N)=O)C(=O)N[C@@H](CC(N)=O)C(=O)N1)C(=O)NCC(N)=O,Potency,[2],inactive
C=CCNC1=C2C[C@@H](C)C[C@H](OC)[C@H](O)[C@@H](C)/C=C(\C)[C@H](OC(N)=O)[C@@H](OC)/C=C\C=C(/C)C(=O)NC(=CC1=O)C2=O,Potency,[2],inactive
O=C(O)CC(O)(CC(=O)O)C(=O)O,outcome,[12],inactive
same,outcome,[13],inactive
same,outcome,[14],inactive
same,outcome,[9],inactive
same,outcome,[10],inactive
same,Potency,[2],inactive
same,Potency,[3],inactive
same,outcome,[11],inactive
C[C@@H]1CN(CC(=O)N2CC(C)(C)c3ncc(Cc4ccc(F)cc4)cc32)[C@@H](CN2CCOC[C@H]2C)CN1,Potency,[2],inactive
same,Potency,[3],inactive
COc1ccc(CCNCC(O)COc2cccc(C)c2)cc1OC (stereo unspecified),Potency,[2],inactive
same,Potency,[3],inactive
C=C1[C@H]2CC[C@H](C(=O)O)[C@@]23CC[C@H](C3)C1(C)C,outcome,[12],inactive
same,outcome,[13],inactive
same,outcome,[14],inactive
same,outcome,[9],inactive
same,outcome,[10],inactive
same,Potency,[2],inactive
same,Potency,[3],inactive
same,Potency,[4],inactive
same,Potency,[5],inactive
same,Potency,[6],inactive
same,Potency,[7],inactive
CCCC(=O)O[C@]1(C(=O)COC(=O)CC)[C@@H](C)C[C@H]2[C@@H]3CCC4=CC(=O)C=C[C@]4(C)[C@@]3(F)[C@@H](O)C[C@@]21C,Potency,[2],inactive
N#Cc1ccnc(Nc2cc(C3CCN(C4COC4)CC3)cc(N3CCC(F)(F)C3)n2)c1,Potency,[2],inactive
CC(=O)O[C@@H]1CC[C@@]2(C)[C@H](CC[C@@H]3[C@@H]2C[C@H](OC(C)=O)[C@]2(C)[C@@H](C(C)=O)CC[C@@H]32)C1,Potency,[2],inactive
same,Potency,[3],inactive
same,Potency,[4],inactive
same,Potency,[5],inactive
same,Potency,[6],inactive
COc1cc(CN(CCN)C(=O)c2cccs2)ccc1OCc1ccccc1,Potency,[2],inactive
same,Potency,[3],inactive
same,Potency,[4],inactive
same,Potency,[5],inactive
same,Potency,[6],inactive
COc1ccc(C#Cc2ccc(C(=O)N3CCC[C@@H](CO)C3)cc2)cc1,Potency,[2],inactive
same,Potency,[3],inactive
same,Potency,[4],inactive
same,Potency,[5],inactive
same,Potency,[6],inactive
O=C(O)c1ccc(N2C(=O)/C(=C/c3ccc(-c4ccc([N+](=O)[O-])cc4)o3)C=C2c2ccccc2)cc1,Potency,[2],inactive
same,Potency,[3],inactive
same,Potency,[4],inactive
same,Potency,[5],423 nM (active)
CCCCCCCCCCCCCCCCCC(=O)OCCO,Potency,[2],inactive
same,Potency,[3],inactive
